# WT yeast gro inh: growth inhibition of WT yeast, mitochondrial fusion screen; mitochondrial fusion phenotypic screen, WT strain; inhibition, % at 10 µM; 190,000 compounds, 2.1% hits; AID 1362; in the data active = inhibition above about 58%; tested in S. cerevisiae
# Cl transport mod: modulates chloride dependent transport by human KCC2. KCC2 cells, thallium flux FluoZin-2 fluorescence. AID 1456. B-score of Tl+ flux slope (higher = more flux/activation; lower = inhibition) at 10 µM. 190,000 compounds, 2.2% hits;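 active = thallium flux slope and its plate-corrected score both differing from the plate sample mean at a set confidence after two filtering rounds, in either direction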;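 also: slope of fluorescence scaled to starting intensity during 10 to 20 s after thallium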
# Insulin prom inh: TRM-6 insulin promoter activity inhibition | TRM-6 cells (human fetal islet line), insulin promoter-eGFP reporter, imaging; reporter expression induced with tamoxifen | 130,000 compounds, 0.9% hits | inhibition, % at 2 µM | AID 1273;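 active = inhibition above the mean plus 3 SD, with well images judged a real hit on visual review, cut at about 60% in these data, passing the limit was not always enough; inconclusive = inhibition over the cutoff but images rejected on review; inactive = inhibition not above the cutoff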
# ROMK primary: modulators of human ROMK potassium channel. B-score at 10 µM. Tet-inducible ROMK, thallium flux fluorescence; actives lie on both sides. AID 1918. 130,000 compounds, 2% hits;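 active = signal ratio slope over the read window, or its plate-corrected B-score, at least 3 SD from the plate mean, either direction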;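 also: B-score of the F/F0 ratio slope over 7 to 12 s after thallium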
# Target sequence (P48048 whole entry, looked up): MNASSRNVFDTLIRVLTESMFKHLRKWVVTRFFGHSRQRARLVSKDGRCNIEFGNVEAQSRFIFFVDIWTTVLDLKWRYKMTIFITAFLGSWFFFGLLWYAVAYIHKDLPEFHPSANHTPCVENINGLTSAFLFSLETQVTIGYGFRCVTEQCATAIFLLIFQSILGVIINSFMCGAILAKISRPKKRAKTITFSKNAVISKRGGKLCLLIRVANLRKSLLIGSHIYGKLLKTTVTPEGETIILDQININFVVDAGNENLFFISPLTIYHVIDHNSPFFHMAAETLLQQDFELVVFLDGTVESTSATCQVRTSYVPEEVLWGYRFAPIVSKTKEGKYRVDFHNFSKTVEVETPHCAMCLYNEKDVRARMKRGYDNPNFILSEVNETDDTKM
# Lmaj promast: reduces viability of Leishmania major promastigotes; AID 1063; inhibition, % at 10 µM; resazurin fluorescence viability; 200,000 compounds, 9% hits; in the data active = inhibition above about 50%;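 also: promastigotes grown with compound for 44 hours at 28 °C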
# Insulin prom up: MIN6 insulin promoter up-regulation; z-score at 5 µM; MIN6 insulin promoter-GFP reporter, high-content imaging; hits give high values; AID 1625; 190,000 compounds, 0.3% hits;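 active = z-score above 3 at 5 µM with at least 500 cells counted in the well; inconclusive = wells under 500 cells, flagged as cytotoxic or low count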
# KCC2 secondary: confirmation of human KCC2 transport modulators. normalised thallium flux (F/F0 slope) at 10 µM. 3,700 compounds, 15% hits. HEK293-KCC2, thallium flux, FluoZin2 fluorescence; hits give high values. shares compounds with Cl transport mod;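 active = thallium flux slope above the same plate's solvent-only control mean plus 3 SD; inconclusive = the two replicate wells disagree; inactive = no significant difference from solvent-only control wells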
# KCC2 bumet counter: bumetanide-insensitive thallium flux in KCC2 cells with ouabain, counter-screen; shares compounds with Cl transport mod; normalized thallium flux at 10 µM; 3,700 compounds, 49% hits; HEK293-KCC2 + bumetanide/ouabain, thallium flux FluoZin2; hits give high values;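 active = thallium entry rate above the same plate's blocked-transporter control wells by more than 3 SD; inconclusive = the two repeat wells disagree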;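 also: raw slope of fluorescence over initial fluorescence between 10 and 20 s after thallium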
# KCC2 sec2: confirmation of human KCC2 transport modulators. shares compounds with Cl transport mod. normalized thallium flux at 10 µM. 3,700 compounds, 23% hits. HEK293-KCC2, thallium flux FluoZin2 fluorescence; actives lie on both sides; F/F0 rise rate, 10–20 s post-thallium. AID 1715;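 active = thallium flux slope more than 3 SD above or below the plate's solvent-only control mean, mostly below; inconclusive = the two repeat wells disagreed; inactive = no significant shift from solvent-only controls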;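 also: raw slope with 0.1% DMSO as baseline and bumetanide as block control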
# HEK counter1: counter-screen for KCC2 modulators: effect in parental HEK293 cells. shares compounds with Cl transport mod. thallium flux FluoZin2, ouabain; baseline-ratio fluorescence slope, 10–20 s after thallium. thallium flux rate (normalised fluorescence) at 10 µM. 3,700 compounds, 46% hits. AID 1716;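 active = thallium flux rate significantly above the same plate's solvent-only control wells, beyond their mean plus 3 SD; inconclusive = the two replicate wells gave conflicting results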
# KCC2 retest ouab: KCC2 (human) modulation, ouabain retest | 3,700 compounds, 48% hits | shares compounds with Cl transport mod | raw Tl+ flux slope (below DMSO = inhibition, above = activation) at 10 µM | HEK293-KCC2, thallium flux FluoZin2 fluorescence; bidirectional: low = inhibitor, high = activator;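 active = thallium flux slope beyond 3 SD from same-plate DMSO control mean in most replicates, usually higher, sometimes lower; inconclusive = repeat tests gave conflicting results; inactive = no significant difference from controls in most replicates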;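 also: slope of initial-normalized fluorescence between seconds 10 and 20 after thallium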
# HEK293 Tl flux2: counter-screen for KCC2 modulators: effect in parental HEK293 cells. shares compounds with Cl transport mod. thallium flux FluoZin-2 fluorescence slope. thallium flux slope at 10 µM. 3,700 compounds, 33% hits. AID 1718;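 active = thallium flux slope above the same plate's solvent-control mean plus 3 SD in both duplicate wells; inconclusive = duplicate wells that disagreed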;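 also: run without ouabain in cells lacking the KCC2 cotransporter; slope of fluorescence scaled to its starting value between 10 and 20 s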
# Active calls of the source: *; ? = inconclusive; · = no result shown. The list is not random: actives were taken first. Their share in the collection is about 12%.
SMILES,WT yeast gro inh,Cl transport mod,Insulin prom inh,ROMK primary,Lmaj promast,Insulin prom up,KCC2 secondary,KCC2 bumet counter,KCC2 sec2,HEK counter1,KCC2 retest ouab,HEK293 Tl flux2
Cc1cccc(NC(=O)c2ccc(S(=O)(=O)C(F)F)cc2)c1C,8,-0.13,-3,-0.9,-3,-0.11,·,·,·,·,·,·
O=C(NC(=S)Nc1ccccc1Cl)c1cncc(C#Cc2ccccc2)c1,·,12*,·,·,·,0.74,0.01,0.015*,0.036,0.011*,0.03,?
CCNc1nc(C23CC4CC(CC(C4)C2)C3)cs1,35,1.9,13,0.57,15,-0.73,·,·,·,·,·,·
CC1CCCCN1C(=O)c1ccc(S(=O)(=O)N2CCCCC2C)cc1 (stereo not given),4,·,·,0.015,2,-0.57,·,·,·,·,·,·
C=CCn1c(-c2ccco2)n[nH]c1=S,7,·,·,0.25,-2,0.07,0.0091,0.0066,0.036,0.0085,0.019,0.011
N#C/C(=C(/O)COc1ccccc1)c1nc2ccccc2s1,-5,-5.4*,·,0.029,-5,0.26,?,0.0046,0.022*,0.0077,0.017,0.01
O=C(CN1C(=O)S/C(=C\C=C\c2ccccc2)C1=O)Nc1ccccc1C(=O)O,·,-5.9*,·,0.24,·,-0.29,0.0072,0.0067,?,?,0.014*,0.01
CC(C)OC(=O)CSc1nnc(-c2cnccn2)n1Cc1ccco1,35,-0.2,47,0.2,-1,0.25,·,·,·,·,·,·
CCc1cc2c(SCC#N)ncnc2s1,17,6.1*,·,0.49,24,-0.63,0.0066,0.017*,0.036,0.017*,0.027*,0.017*
CC(=O)Nc1ccc(S(=O)(=O)N(CCCN2CCOCC2)Cc2cccs2)cc1,-11,-0.98,-21,0.39,13,0.42,·,·,·,·,·,·
CCCOc1ccc(C(=O)NC(=S)NNC(=O)c2c(-c3ccccc3)noc2C)cc1,·,62*,·,·,·,0.47,0.021*,0.065*,?,0.045*,0.04*,0.04*
Nc1nc(Cl)cc(Sc2ccc3ccccc3c2)n1,-16,·,-25,·,0,·,·,·,·,·,·,·
Clc1ccccc1CSC1=NCCCN1,-11,·,20,1.7,-1,·,0.0075,0.0047,0.031,0.008,0.02,0.011
Cc1cc(C)nc(N2CCCC(C(=O)NC(C)CCc3ccco3)C2)n1 (stereo not given),34,·,-71,-0.53,8,0.32,0.0075,0.005,0.033,0.0066,0.018,0.01
CC(=O)c1cc2c(cc1NC(=O)CN1CCN(c3cccc(C(F)(F)F)c3)CC1)OCO2,1,-0.21,26,0.015,-6,-0.02,·,·,·,·,·,·
Cc1cc(SCC(=O)NC(=O)NCc2ccco2)nc2c(C)cccc12,-9,4.4*,-9,·,3,0.69,0.0076,0.0063*,0.034,0.019*,?,0.016*
CC(C)Cc1cc(C(=O)Nc2sc3c(c2C#N)CCCC3)no1,16,4.1*,·,·,-9,·,0.012,0.019*,0.037,?,?,?
COc1cccc(CNS(=O)(=O)c2cn(C)cn2)c1,-8,7.2*,·,0.64,-4,0.04,0.0062,0.0046,0.033,0.0076,0.019,0.011
C=CCn1c(-c2cccs2)nc2nc3ccccc3nc21,10,-0.021,41,·,8,-0.36,·,·,·,·,·,·
O=C1N(Cc2cccc(Cl)c2)C[C@@H]2C[C@@H](c3cccc4ncccc34)N3CCC[C@@]123,9,·,15,-2.7,100*,·,0.0098,0.0052,0.036,0.0035,0.019,0.011
COc1ccc(-c2nnc3n(CCc4ccccc4)c(=O)c4ccccc4n23)cc1OC,11,4.4*,·,·,24,0.13,0.0088,0.017*,0.028,0.0097*,?,?
C/C(=N\NC(=S)NC1CCCCC1)c1cccs1,71*,57*,29,·,25,-0.21,0.0048,0.053*,0.043*,0.027*,0.048*,0.029*
O=C(Nc1nc(COc2ccccc2)cs1)C1CCC1,-9,-4.3*,-31,-0.38,5,·,0.0093,0.0071,?,0.0068,0.013*,?
Cc1ccc(S(=O)(=O)Nc2ccc3c(c2)OCCO3)cc1C,3,-0.79,·,0.49,13,-0.26,·,·,·,·,·,·
O=c1c2cc3c(cc2[nH]c(=S)n1Cc1ccco1)OCO3,11,6.5*,18,·,-2,-0.28,?,0.027*,0.028,0.012*,?,0.01*
SMILES,WT yeast gro inh,Cl transport mod,Insulin prom inh,ROMK primary,Lmaj promast,Insulin prom up,KCC2 secondary,KCC2 bumet counter,KCC2 sec2,HEK counter1,KCC2 retest ouab,HEK293 Tl flux2
c1coc(CN2CNc3nc4ccccc4n3C2)c1,·,-0.053,·,·,·,-0.09,·,·,·,·,·,·
COCCn1c(=S)[nH]c2ccc(N(C)C)cc2c1=O,8,3.2*,·,-1.1,1,-0.67,0.0066,0.0083*,0.029,0.0095*,0.019,0.012*
O=C1NCCCC1C(=O)Nc1cccc(C(F)(F)F)c1 (stereo not given),1,·,0,-0.4,-4,-0.19,·,·,·,·,·,·
Cc1nc(C(=O)NNC(=O)c2ccc(C(F)(F)F)cc2)cs1,·,5.1*,·,0.74,·,-0.21,0.0092,0.02*,0.029,0.01*,?,?
O=C(CCNC(=O)c1ccccc1Cl)Nc1nc(-c2ccc(F)cc2)cs1,5,-4.2*,·,·,1,-0.18,0.0062,0.0061,0.032,0.0083,0.014*,0.011
Nc1nc(N)c(N=Nc2ccc(Cl)cc2)c(=O)[nH]1,-19,0.93,·,0.18,-6,0.1,·,·,·,·,·,·
CC(=O)Nc1sc2c(c1C#N)CCCCC2,2,6.1*,-5,·,-12,·,0.0096,0.0073,0.03,0.0076,0.066,?
Cc1ccccc1OCC(=O)N/N=C/c1cc2ccccc2nc1Cl,17,·,·,-0.085,-3,-0.48,·,·,·,·,·,·
CC(Sc1nnc2ccccn12)C(=O)N1CCc2ccccc2C1 (stereo not given),-15,0.92,0,·,-3,·,·,·,·,·,·,·

# Assay outcomes from PubChem.
